Hits are enriched below; roughly 3.4% of the tested compounds scored in any of these assays.
GPR151 ag = activators of human GPR151; AID 1508602; hit rate 1% among 650,000; PathHunter beta-arrestin GPR151 cells, luminescence; activation, % at 11.2 µM; in the data active = activation above about 4.9%
TEAD-YAP inh = TEAD-YAP interaction inhibition; HEK-TIYL cells, TEAD-Gal4/YAP UAS-luciferase luminescence; inhibition, % at 9.12 µM; hit rate 1.4% among 640,000; AID 1259422; in the data active = inhibition above about 32%
FBW7 activator = human FBW7 E3 ligase activation, primary screen; Q969H0; AlphaScreen FBW7–phospho-cyclin E peptide binding, activator screen; normalized activity (activation), % at 26.1 µM; hit rate 0.13% among 650,000; in the data active = normalized activity above about 1.9%;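 also: purified mutant Fbw7 with reduced substrate affinity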
MITF primary = blocks human microphthalmia-associated transcription factor | O75030 | AlphaScreen MITF homodimerization, bead proximity signal | inhibition, % at 2.6 µM | hit rate 0.91% among 650,000 | AID 1259374; in the data active = inhibition above about 50%
Target sequence (O75030 whole entry, looked up): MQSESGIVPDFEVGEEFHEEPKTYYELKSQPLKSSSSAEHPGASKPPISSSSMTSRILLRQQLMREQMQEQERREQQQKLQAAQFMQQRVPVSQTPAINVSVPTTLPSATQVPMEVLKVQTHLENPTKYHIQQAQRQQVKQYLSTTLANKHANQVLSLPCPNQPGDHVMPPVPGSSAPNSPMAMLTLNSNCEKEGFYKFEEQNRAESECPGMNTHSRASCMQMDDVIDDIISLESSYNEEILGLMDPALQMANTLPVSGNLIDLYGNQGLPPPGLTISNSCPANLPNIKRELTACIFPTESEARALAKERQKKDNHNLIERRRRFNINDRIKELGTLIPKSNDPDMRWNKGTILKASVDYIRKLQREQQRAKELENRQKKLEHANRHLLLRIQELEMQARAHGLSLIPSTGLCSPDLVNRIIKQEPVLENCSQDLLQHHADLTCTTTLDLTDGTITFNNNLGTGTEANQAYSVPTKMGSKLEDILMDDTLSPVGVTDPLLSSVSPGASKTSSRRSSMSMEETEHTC
MITF inh conf = confirmation of human MITF inhibitors | shares compounds with MITF primary | AlphaScreen MITF homodimerization, biotin/His-MITF beads | inhibition, % at 2.6 µM | hit rate 16% among 4,700 | AID 1259372;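 active = inhibition above a cutoff derived from the DMSO control wells, cut at about 28% in these data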;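 also: inhibitors lower the bead chemiluminescence by keeping MITF from dimerizing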
AlphaScreen DR = counter-screen: compounds optically interfering with AlphaScreen. shares compounds with MITF primary. AlphaScreen optical interference counterscreen, cell-free. IC50, µM. hit rate 6% among 480. AID 1259373; call rule not given here
AlphaScreen intf2 = AlphaScreen optical interference, counter-screen | shares compounds with MITF primary | LysRS AlphaScreen counterscreen, signal interference, triplicate | inhibition, % at 2.6 µM | hit rate 7.6% among 4,700;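 active = inhibition above a cutoff derived from the DMSO control wells, cut at about 30% in these data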
Of the large screens only hits and unclear results are named; the others gave an inactive call (follow-up assays come after a bar, where shown).

CC(=O)c1cccc(NC(=O)Cc2noc3ccccc23)c1	none
O=c1[nH]nc(SCc2cccc(Oc3ccccc3)c2)c(=S)[nH]1	none
O=C(c1ccco1)N1CCN(C(=O)c2ccco2)CC1	none
O=S(=O)(C1CC1)N1CCN(c2ccc(-c3ccccn3)nn2)CC1	TEAD-YAP inh 59, MITF primary 122 | MITF inh conf 108 | AlphaScreen intf2 100
O=C(c1cccc2ccccc12)N1CCN(Cc2cccnc2)CC1	MITF primary 60 | MITF inh conf inactive | AlphaScreen intf2 inactive
CC(C(=O)Nn1cnnc1)c1ccc([N+](=O)[O-])cc1 (stereo unspecified)	none
CC(=O)Nc1ccc(C(=O)OCC(=O)Nc2ccc(N(c3ccccc3)C(C)C)cc2)cc1	none
COc1ccc(OC)c(NC2CCCCC2OC)c1 (stereo unspecified)	MITF primary 82.1 | MITF inh conf inactive | AlphaScreen intf2 inactive
COc1ccc(CN2CCN(Cc3ccccc3[N+](=O)[O-])CC2)cc1OCc1ccccc1	MITF primary 82 | MITF inh conf inactive | AlphaScreen intf2 inactive
O=C1CSC(=Nc2cccc(Br)c2)N1	MITF primary 53 | MITF inh conf inactive | AlphaScreen intf2 inactive
COc1ccc(-n2nc(C(=O)NCC(=O)Nc3ccc(OC)c(OC)c3)c3ccccc3c2=O)cc1	none
Cc1ccc(NC(=O)NCCC(C)C)cc1NC(=O)NCCC(C)C	none
COc1ccc(Nc2cc(-c3cncc(-c4ccc(OC)cc4)c3)nc(C)n2)cc1	none
Cc1c(CN2CCc3c(nc(N4CCCCC4)[nH]c3=O)C2)cnn1C	none
c1ccc(-c2nc(NCCCN3CCOCC3)cc(-c3ccncc3)n2)cc1	none
CN1CCN(CC(=O)Nc2ccccc2N2CCCCCC2)CC1	MITF primary 62.0 | MITF inh conf inactive | AlphaScreen intf2 inactive
O=C(CCc1ccco1)Nc1ccc(-c2cn3c4c(nnc3n2)CCCC4)cc1	MITF primary 72 | MITF inh conf 58 | AlphaScreen DR inactive | AlphaScreen intf2 inactive
COC(=O)C1=CN(Cc2ccc(F)cc2)C=C(C(=O)OC)C1c1ccccc1Cl	none
COc1ccc(CN2CCN(Cc3ccc(F)cc3)CC2)c(OC)c1OC	MITF primary 60 | MITF inh conf inactive | AlphaScreen intf2 inactive
Cc1ccc(NC(=O)CSc2nc3ccccc3nc2Cc2cccc([N+](=O)[O-])c2)cc1F	none
CCCCNCCOCCOc1ccc(Cl)cc1	MITF primary 80 | MITF inh conf inactive | AlphaScreen intf2 inactive
O=C(c1ccccc1F)N1CCN(Cc2ccccc2C(F)(F)F)CC1	MITF primary 58 | MITF inh conf inactive | AlphaScreen intf2 inactive
O=C(NCC1Cc2cc(-c3cncnc3)ccc2O1)[C@@H]1C[C@@H]2C=C[C@H]1C2 (stereo partly specified)	none
COc1ccc(C(=O)N2CCN(Cc3ccc4c(c3)OCO4)CC2)cc1	MITF primary 55 | MITF inh conf inactive | AlphaScreen intf2 inactive
CCCS(=O)(=O)N1CCN(Cc2ccc(OC)c(OC)c2)CC1	MITF primary 53 | MITF inh conf inactive | AlphaScreen intf2 inactive
O=C1N/C(=C/c2ccccc2)C(=O)N1c1cccc(Cl)c1	none
Cc1ccc(/C=C2/N=C(c3cccc4ccccc34)OC2=O)cc1	none
CC(Oc1ccc2c(C(F)(F)F)cc(=O)oc2c1)C(=O)NN (stereo unspecified)	MITF primary 58 | MITF inh conf 44 | AlphaScreen DR inactive | AlphaScreen intf2 inactive
CN1CCN(S(=O)(=O)c2cc(Cl)cc(Cl)c2O)CC1	none
COC(=O)c1c(NC(=O)/C=C/C(=O)O)sc2c1CCN(C(C)=O)C2	MITF primary 83 | MITF inh conf inactive | AlphaScreen intf2 inactive
O=C(c1ccccc1F)N1CCN(Cc2cccnc2)CC1	MITF primary 63 | MITF inh conf inactive | AlphaScreen intf2 inactive
CCOC(=O)c1c(NC(=S)N2CCN(S(C)(=O)=O)CC2)sc2c1CCCC2	MITF primary 69 | MITF inh conf inactive | AlphaScreen intf2 inactive
COc1cc(C(=O)N(Cc2ccccc2)c2nc3ccc(F)cc3s2)cc(OC)c1OC	none
CC[C@@H]1NC(=O)[C@H]2CN(C(=O)NC3CCCCC3)CCN2C1=O	MITF primary 83.4 | MITF inh conf 71.4 | AlphaScreen DR inactive | AlphaScreen intf2 inactive
O=C(O)c1ccc(/C=N/NC(=O)c2cc(-c3cccs3)[nH]n2)cc1	none
O=C1OC2(CCCC2)OC(=O)C1=Cc1ccc(-c2ccc([N+](=O)[O-])cc2)o1	none
CCOC(=O)C1(Cc2ccccc2C(F)(F)F)CCN(C(=O)Cc2nonc2C)CC1	none
O=C(CCCCC1SCC2NC(=O)NC21)NC1(c2ccc(F)cc2)CCCC1 (stereo unspecified)	MITF primary 109 | MITF inh conf 88 | AlphaScreen DR 4.3 | AlphaScreen intf2 inactive
FC(F)(F)c1ccccc1CN1CCC(N2CCCC2)CC1	MITF primary 57 | MITF inh conf inactive | AlphaScreen intf2 inactive
Cc1ccc(NC(=O)C2(N3C(=O)CC3c3ccco3)CCCCC2)cc1 (stereo unspecified)	MITF primary 68 | MITF inh conf inactive | AlphaScreen intf2 inactive
Cc1cccc(C)c1NC(=O)CNCCCN1CCOCC1	MITF primary 88 | MITF inh conf inactive | AlphaScreen intf2 inactive
C=CCNCC(O)COc1cc(Cl)ccc1Cl (stereo unspecified)	MITF primary 53.3 | MITF inh conf inactive | AlphaScreen intf2 inactive
COc1cccc(CN2CCN(Cc3ccc4ccccc4c3)CC2)c1OC	MITF primary 76.4 | MITF inh conf inactive | AlphaScreen intf2 inactive
CC(=O)c1cccc(-c2cnc3ccc(NCc4cccs4)nn23)c1	none
Cc1ccc(C2CC(=O)n3c(nc4ccccc43)N2)cc1 (stereo unspecified)	none
O=S(=O)(NCc1cccnc1)c1ccc(Cl)cc1	none
CCC(C)NCCOc1ccccc1F (stereo unspecified)	MITF primary 53 | MITF inh conf inactive | AlphaScreen intf2 inactive
CCc1nn(CC(=O)NCc2ccc(OC)c(OC)c2)c(=N)s1	none
Clc1cc(Br)ccc1OCCCCn1ccnc1	MITF primary 74.2 | MITF inh conf inactive | AlphaScreen intf2 inactive
Cc1cccc2c(C(=O)OCC(C)C)cc(-c3ccc(Cl)cc3)nc12	none
CCc1ccc(OCC(=O)Nc2cc(C)ccn2)cc1	MITF primary 51 | MITF inh conf inactive | AlphaScreen intf2 inactive
Cc1ccc(OCC(=O)Nc2cc(-c3nc4ccccc4o3)ccc2C)c(C)c1	none
COc1ccc(CN2CCN(C(=O)c3ccc([N+](=O)[O-])cc3)CC2)cc1	MITF primary 60 | MITF inh conf inactive | AlphaScreen intf2 inactive
CC(=O)C(Cc1ccccc1)NC(=O)CN1CCN(C/C=C/c2ccccc2)CC1 (stereo unspecified)	MITF primary 62 | MITF inh conf inactive | AlphaScreen intf2 inactive
CCN1CCN(CCOc2cc(C)ccc2Cl)CC1	MITF primary 71.9 | MITF inh conf inactive | AlphaScreen intf2 inactive
Cc1ccc(CNC(=O)CSCc2ccc(F)cc2)cc1	none

Bioassay records as filed in PubChem BioAssay.
